These results are taken from ChEMBL document CHEMBL4513216, “Probing the Open Global Health Chemical Diversity Library for Multistage-Active Starting Points for Next-Generation Antimalarials” (ACS Infect Dis, 2020).

The whole screen tested about 69,000 compounds, of which about 8,600 (12%) showed an effect of 50% or more. The sample as a whole holds a higher share of strong results than the screen did.

The test deals with Plasmodium berghei. Description: Screen against P. berghei liver stage (PbLuc), transformed with Luciferase, at 10uM. The test is classed as functional, HepG2. The note with it: tested at 10 uM.
As for `COc1ccc(CCC2CCCN(CC(=O)O)C2)cc1` (centres undefined), the INHIBITION is listed as 23.9%. Then `Cc1cc(CNC2CCCN(c3cccnn3)C2)no1` (centres undefined), with 11.8%; and `Cc1nc(O)cc(C2CCCN2CCO)n1` (centres undefined), with 13.5%. As to `O=C(c1cnccn1)N1CCCC2(COCCN(CC3CC3)C2)C1` (centres undefined), the INHIBITION is recorded as 37%. Regarding `COCC1Cn2nnc(-c3cnn(C)c3)c2CN1Cc1ccco1` (centres undefined), the INHIBITION is recorded as 11.8%.

For the compound `CCc1ccccc1OCC(=O)N1CCOCC1c1ncon1` (centres undefined), the INHIBITION is reported as 60.5%. For `CCn1cnnc1CCNc1nc(C)cc(C)c1C#N`, the INHIBITION is reported as 32.775%. For `Cc1ccc2cnn(CCC(=O)Nc3nc(C)c(C)s3)c2c1` the value was 30.8%. In the case of `CC1COCCN1C(=O)COc1cccc(Oc2ccccn2)c1` (centres undefined), the INHIBITION turned out to be -20.6%. On to `COCCOc1ncccc1C(=O)N1CCCC1Cn1cc(C)cn1` (centres undefined), for which the INHIBITION amounted to 15.5%. For `CS(=O)(=O)N1CCCC1CS(=O)(=O)c1ccccc1` (centres undefined) the value was 66.9%; for `COCc1ncc(CN(Cc2ccncc2)Cc2ccc(C)s2)cn1`, 61.9%; for `CN(C)C(=O)c1cc2c(nc1NCC1CC1)CCN(CC1CC1)CC2`, 38.2%. Then `COc1cc(N2CCC3(CCCN(C(=O)c4cnccn4)C3)C2)ncn1` (centres undefined), with 10.6%. For `c1ccc(-n2cc(CNC3CCc4ncnn4C3)cn2)cc1` (centres undefined) the value was 11.6%; for `Cc1nc(CN2CCOCC2c2[nH]ncc2C)cs1` (centres undefined), 8.335%; for `NC1CCCCN(Cc2cc(C3CCCCC3)no2)C1` (centres undefined), 57.8%. As for `Cc1ccc(C2CCCCCN2C(=O)Nc2cn[nH]c2)o1` (centres undefined), the INHIBITION amounted to -22.05%.

Take `CC(C)n1ncc2c1NC(=O)CSC2C(F)(F)F` (centres undefined): the INHIBITION was determined as -38%. `CN1CCN(c2ccnc3c(F)cc(Br)cc23)CC1`: the INHIBITION is given as 62.8%. Turning to `Cc1ccsc1C(=O)N1CCC2(CC(C(=O)N(C)C(C)C)=NO2)C1` (centres undefined), the INHIBITION turned out to be 56.6%. Then `O=S(=O)(Cc1ccc(F)cc1)NCc1nnc2n1CCC2`, with 68.9%; and `N#Cc1ccc(CN2CCCN(C(=O)CCn3cncn3)CC2)cc1`, with -14.3%. Then `CCc1c(C(=O)O)nnn1-c1cc(C)ccc1C`, with -7.83%. Then `COCCN1CCN(c2cccc(C)n2)Cc2ccc(C)nc21`, with 53.9%; and `COc1ccc(CN2C[C@@H](OCc3ccccn3)[C@H]3COC[C@H]32)cc1`, with 34.7%; and `CSCC(CCO)NC(=O)Nc1cc(Br)ccc1C` (centres undefined), with -4.94%. Regarding `CCS(=O)(=O)CCSc1ccc(Cl)cc1`, the INHIBITION is 18.6%.

Regarding `CCOCC(O)CN1CCN(C(=O)Cc2ccc3c(c2)CCC3)CC1` (centres undefined), the INHIBITION turned out to be 51.5%.

Turning to `CNc1nc(C)c(C(=O)NCC(C)(C)N2CCCCC2)s1`, the INHIBITION was -34.6%.

For `CN(C(=O)Nc1ccncc1)C1CCN(c2ccc(Cl)cc2)CC1`, the INHIBITION was 83.1%.

Regarding `c1csc(CN2CCCC3(COCCN(Cc4c[nH]nn4)C3)C2)c1` (centres undefined), the INHIBITION was found to be 31.7%. Then `CC(C)c1nc(CN(C)C2CCCN(c3cccnn3)C2)no1` (centres undefined), with 18.2%; and `CC(=O)N(Cc1ncc(C)o1)C1CCN(Cc2ccccc2F)C1` (centres undefined), with -19.9%; and `CCNc1c(NC(=O)NC(C)C)c(=O)oc2ccccc12`, with 40.3%. Consider `CCc1nnsc1C(=O)NCCc1nnc2n1CCC2`, for which the INHIBITION is listed as 14.3%. Then `Cc1cc(=O)n2ncnc2n1CC(O)c1cc(F)ccc1F` (centres undefined), with -4.74%; and `CC(=O)N(Cc1ncc(C)o1)C1CCN(CCc2ccncc2)C1` (centres undefined), with 12.7%; and `Cc1ccc(=O)n(CC2(O)CCN(Cc3cnc(C)nc3)CC2)n1`, with 15.9%. For `Cn1cnnc1C1CCCN(C(=O)NCc2ccccn2)C1` (centres undefined) the value was 1.75%; for `O=C1NC2(CCN(C(=O)c3ccccc3)CC2)CC1c1cccnc1` (centres undefined), -8.19%. Consider `COc1ncccc1CN1CC[C@]2(C[C@@H](OCc3ccccn3)CO2)C1`, for which the INHIBITION was -3.52%. Then `Cn1cc(C2CCCN2C(=O)COCCOc2ccccc2)cn1` (centres undefined), with 44.1%. Then `COc1cc(CNCCC(N)=O)c2c(c1)CC(C)O2` (centres undefined), with 49.4%; and `CC(=O)N1CCN(Cc2ccsc2)CC2(CC(=O)N(C)C2)C1` (centres undefined), with 16.1%. Consider `COc1ccc2nc(CNC(=O)C3CC4(CCNCC4)CN3C)[nH]c2c1` (centres undefined), for which the INHIBITION is reported as 18.6%. With `Cc1ccc(N2CC[C@@H]3[C@@H]2CCN3Cc2ccsc2)nn1`, the INHIBITION turned out to be 51.2%. Take `CCSc1ccccc1C(=O)NCCn1nc(-n2cncn2)ccc1=O`: the INHIBITION worked out at 16.5%. Then `Cc1c[nH]c(C(=O)N2CCn3nc(C(=O)NC4CC4)cc3C2)n1`, with 53.7%. Then `CN1[C@H](Cn2cccn2)C[C@@H]2CN(C(=O)Cc3cccs3)CC[C@@H]21`, with 37.4%; and `CN1CCOC(CNCc2c(Cl)nc3ccccn23)C1` (centres undefined), with -2.43%; and `COCCNC(=O)[C@@H]1CN(Cc2sccc2C)C[C@H]2OCC[C@H]21`, with 16.8%. Then `CN(C)C(=O)CN(C)C(=O)c1csc(Br)c1`, with -13.2%. Take `O=C(NCc1ccoc1)NC1CCCN(c2ncccn2)C1` (centres undefined): the INHIBITION is on record as -22.1%. Then `CCn1nccc1CNC(=O)CCC1CCCC1`, with 13%; and `CCOc1ccccc1CNS(=O)(=O)c1ccc2c(c1)CCCC(=O)N2`, with 19.4%; and `Cc1cc(N(C)C)nc(C2(C)CCCN2C(=O)c2ccn(C)n2)n1` (centres undefined), with 36.4%. For `O=C(c1ccccc1-c1ccccc1)N1C[C@@H]2CNC[C@]2(C(=O)O)C1` the value was 49.7%.

`Cc1ccc(C(=O)N2CC[C@@]3(O)CCN(C(=O)N(C)C)C[C@H]3C2)cc1Cl`: the INHIBITION was determined as 62.8%. Then `O=C(NCC1CCC2(CCNCC2)CO1)c1cnccn1` (centres undefined), with 73.3%. `Cn1cc(C(=O)N2CCN(c3ncccn3)CC2)ccc1=O`: the INHIBITION was 28.8%.

As to `CC(C)N(Cc1cccnc1)C(=O)CNc1ccc(C#N)cc1`, the INHIBITION was -21%. Then `O=c1cc2c(nn1CN1CCC(c3ccccc3)CC1)CCC2`, with 33.6%; and `CN(C)C(=O)CC1CC2(CCN(c3ncccn3)CC2)c2ccccc21` (centres undefined), with 38.5%. For `Cc1cncc(C(=O)N2C[C@@H](C(=O)O)[C@H](C(C)C)C2)c1` the value was 72.2%.

Turning to `CCC1c2ccsc2CCN1C(=O)NCc1ccnc(N(C)C)c1` (centres undefined), the INHIBITION is on record as -0.44%.

With `COc1ccc(CN2C[C@H]3CCC[C@@H](CN(C)C)[C@H]3C2)cn1`, the INHIBITION is on record as 34.6%.

Consider `COCC(=O)N1CCC(c2cc(-c3ccc(C)cc3)n[nH]2)C1` (centres undefined), for which the INHIBITION turned out to be -16.9%. For `Cc1noc(C)c1CC(=O)N1CCC(Nc2cccnn2)CC1` the value was 17.883%. As to `COCc1nn(C(C)C)c2c1CCN(Cc1nccs1)C2`, the INHIBITION is on record as -11.6%.

Regarding `CCc1nc(C)sc1CN(Cc1ccncc1)C1CCN(C)CC1`, the INHIBITION is 18.8%.

For `CN1CCC(C)(CN(C)C(=O)c2ccc(CCC(C)(C)O)cc2)C1` (centres undefined), the INHIBITION is reported as 1.71%. Then `O=C(c1ccc(F)c(F)c1)N1C[C@H]2CNC[C@H]2C1`, with 5.04%. For `CC(NC(=O)NCc1cccc(F)c1)(C(=O)O)c1ccco1` (centres undefined) the value was 4.52%; for `COc1c(C2CCCN2C(=O)c2csc(C3CC3)n2)c(C)nn1C` (centres undefined), -21.5%; for `Cc1ccc(C(=O)O)c(N2CC(C)(C)[C@@](C)(O)C2)n1`, 16.2%. For `CC(C)(C)n1ncc2c1CCCC2NCc1ccsc1` (centres undefined) the value was 50.1%; for `Cc1cnc(CN(C)C2CCN(CCCc3ccccc3)C2)o1` (centres undefined), -9.37%; for `Cc1ncc(CN2CCC(n3cc(-c4ccc(F)cc4)nn3)CC2)cn1`, 53.8%. Regarding `O=C(CC1CCCC1)N1CCCC1c1ccc(CN2CCOCC2)cn1` (centres undefined), the INHIBITION is 30.25%. With `O=C(O)c1cccc2c(Br)cccc12`, the INHIBITION turned out to be 73.9%.

Consider `CN(Cc1cnn(C)c1)C(=O)C(c1ccccc1)N1CCSCC1` (centres undefined), for which the INHIBITION turned out to be -13.4%.

Take `CC(C)C(C)NC(=O)Nc1ccc(CS(=O)(=O)C(C)C)cc1` (centres undefined): the INHIBITION is listed as -4.68%.

`O=C1NCc2ccccc2CC12CCN(Cc1ccccc1Cl)CC2`: the INHIBITION was 36.6%. Then `CN(C)c1ccc2c(c1)CN(C(=O)c1c[nH]cn1)C2c1cnco1` (centres undefined), with 76.3%; and `COCCN1C[C@H]2CCN(C(=O)Nc3ccccc3C)CC[C@H]2S1(=O)=O`, with 34.6%. On to `CC(=O)N1CCCCC1c1nc(N)ncc1-c1ccccc1` (centres undefined), for which the INHIBITION was 38.1%. Then `Cc1ccc(CN2CCOC3(COCCN(C(C)C)C3)C2)o1` (centres undefined), with 43%. With `O=C(CC1CC1)N[C@@H]1CN(Cc2ccc(F)cc2)C[C@@H]2CCCO[C@@H]21`, the INHIBITION is given as -6.23%. Then `O=C(Cc1ccsc1)N1CCCCC1c1ccn2ccnc2n1` (centres undefined), with 47.1%; and `Cc1[nH]c2c(C)ccc(C)c2c1CC(=O)NCCCNc1cccnc1`, with 36.7%. Then `Cc1cc(C)n(C2CCCN(C(=O)Cc3cccs3)C2)n1` (centres undefined), with -5.25%; and `CCN(Cc1ccco1)C(C)c1nc(C(C)C)no1` (centres undefined), with -165%; and `CC(C)Sc1nnnn1C1CCCC1`, with 66.9%. Then `NC(=O)C1CCN(C(=O)c2cccc(OCc3cscn3)c2)CC1`, with 17.8%; and `CC1=N[C@@]2(CC[C@@H]3CN(C(=O)NCCc4ccccc4)C[C@@H]32)C(=O)N1`, with 13.6%; and `CN(C)CC(=O)N1CCC2(CC1)COCCN(c1ncccn1)C2`, with -13.2%. In the case of `CCOC(=O)c1sc(NC(=O)c2cc(=O)c(OC)c[nH]2)nc1C`, the INHIBITION is given as 8.12%. For the compound `O=C(NCC(F)(F)F)C1CSCN1S(=O)(=O)c1ccccc1F` (centres undefined), the INHIBITION was 52.3%. `O=C(Nc1cccnc1)c1nn(C2CCS(=O)(=O)C2)c2c1CCCC2` (centres undefined): the INHIBITION came to 36.6%. Then `O=C(NCCn1ccnc1)c1ccn(-c2ccccc2)n1`, with 1.78%; and `c1nc2c(c(N3CCOCC3)n1)CCNCC2`, with 27.5%. Then `CCc1ncc2c(n1)CN(Cc1nc(-c3cccs3)no1)CC2`, with 28.8%; and `COc1cc(CN2C[C@H](OC)[C@]3(CCCO3)C2)ccc1F`, with 35.2%.
